Screens as filed in PubChem BioAssay.
The full list was thinned out, with hits kept by preference.
Dicer inh = inhibitors of human Dicer processing of pre-microRNA. Q9UPY3. cat-ELCCA pre-miR-21 Dicer processing, chemiluminescence; hits give high values. z-score at 25 µM. actives 6% (n = 47,000). AID 1347074; in the data active means z-score above about 3, passing the limit was not always enough;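 further: plate controls were vehicle for no effect and no enzyme for full effect; higher signal means more uncleaved substrate so more Dicer inhibition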
The depositor's hits bear a star.

SMILES	Dicer inh
CCOc1ccc(N2CC(O)=C(c3nc4ccccc4c(=O)[nH]3)C2=N)cc1	1.1
COc1cccc(-c2nnc(SCc3ccc(Cl)cc3)o2)c1	3.1*
O=[N+]([O-])c1cccc(N=C2c3ccccc3CN2c2cccc([N+](=O)[O-])c2)c1	-0.05
Cc1cc(C)c2cc(C(=O)Nc3ccc(Br)c(C)n3)[nH]c2c1	-3.1
CCOC(=O)CSc1nc(-c2ccc(F)cc2)cc(C(F)(F)F)c1C#N	3.2*
COc1ccc(Cc2nnc(SCc3ccc(Br)cc3)o2)cc1	1.8
COc1ccc(-c2nc3cc(N)ccc3o2)cc1Br	3.2*
O=C(Nc1ccc(Cl)c(Cl)c1Cl)C(Cl)Cl	-0.32
COc1ccc(NC(=O)CCC(=O)O)cc1OC	3.7*
O=C(CN1CCOCC1)N1c2ccccc2CCc2ccccc21	2.6
CC12CN3CC(C)(CN(C1)C3c1ccc(O)cc1O)C2=O (stereo not drawn)	-2.8
COC(=O)c1cnc(Sc2cc(C(F)(F)F)cc(C(F)(F)F)c2)nc1C(F)(F)F	-1.4
Cc1c(C(=O)/C=C/N(C)C)sc(=S)n1CCc1ccc(Cl)cc1	3.2*
CCCCCSc1nnc2c(n1)OC(C)=Nc1ccccc1-2	0.64
Cc1ccc(S(=O)(=O)Nc2cc(Cl)c3oc4c(c3c2)C(=O)CCC4)c(C)c1	3.1*
CCN(CC)c1ncc2c(SCC(N)=O)nc(SCC(N)=O)nc2n1	0.41
O=C(c1ccco1)N1CCN(C2CC(=O)N(c3cccc(Cl)c3)C2=O)CC1 (stereo not drawn)	-2.2
CN(NC(=O)c1ccncc1Cl)c1cnc2ccccc2n1	0.34
Cc1nnc(N2C(=O)C(=O)/C(=C(/O)c3ccccc3)C2c2ccccc2)s1 (stereo not drawn)	1.5
CCOC(=O)C1=C(N)Oc2cc(O)ccc2C1c1ccccc1 (stereo not drawn)	0.12
CCCCNC(=O)c1cccc2c1-c1ccccc1C2=O	2.5
O=C1CCC(=O)N1CNc1cc(Cl)ccc1Cl	0.21
Cn1c(=O)c2c(nc(N3CCCCC3)n2Cc2ccccc2F)n(C)c1=O	1.7
Cn1nc(CC(=O)Nc2nnc(SCCC(=O)Nc3ccccc3)s2)c2ccccc2c1=O	-0.28
O=C1c2ccccc2C(=O)C1(Nc1ccc(Cl)c(Cl)c1)c1ccccc1	-0.91
SMILES	Dicer inh
O=C(c1cccs1)n1c2ccc(F)cc2c2nc3ccccc3nc21	-0.6
CCOC(=O)c1cc(C)nc(Sc2ccc(Cl)cc2)n1	-1.6
CSc1nn2c(=O)c(Cc3ccccc3)nnc2s1	3.2*
Cc1cc(C)nc(SCC(=O)c2ccc(F)cc2F)n1	3.7*
COc1cc2c(cc1OC)C(C)N(C(=O)CCC(=O)O)CC2 (stereo not drawn)	-2.5
CN(C)c1c(F)cc(C(N)=O)cc1F	3.4*
CCOC(=O)C1=NOC2C(=O)N(c3ccc(OC)cc3)C(=O)C12 (stereo not drawn)	-0.1
Cc1ccc(C(=O)CC2(O)C(=O)N(Cc3ccc(Cl)cc3)c3ccccc32)cc1 (stereo not drawn)	2.7
CSC1=N/C(=C\c2ccc(Cl)cc2)C(=O)N1Cc1ccc(Cl)cc1	0.77
CCOC(=O)c1sc(-c2ccccc2)nc1OCc1ccccc1Cl	0.3
Cc1nc2ccc([N+](=O)[O-])cc2nc1C	-0.66
O=C1CC2(CCCC2)C(=O)N1c1ccc(S(=O)(=O)N2CCN(c3nccc(C(F)(F)F)n3)CC2)cc1Cl	-0.41
CN(C)CCOC(=O)c1ccc2c(c1)C(=O)c1ccccc1-2	1.8
Cn1c(=O)c2c(nc(CN3CCOCC3)n2CC(=O)C(C)(C)C)n(C)c1=O	1.3
CN(C)S(=O)(=O)N1CCc2ccccc2C1	4.9*
Cc1ccc(S(=O)(=O)NCc2ccc3c(c2)OCO3)cc1C	0.26
CCCc1cc(=O)[nH]c(SCc2ccc(Br)cc2)n1	0.47
O=c1[nH]c(=O)n(-c2ccccc2)c2c1CN(Cc1ccco1)CN2	0.98
CCOC(=O)c1c(C)n(-c2cccc(Br)c2)c2ccc(O)cc12	6.5*
Cn1c2c(c(=O)n(C)c1=O)C(CC(=O)Nc1ccc(Cl)cc1)C(=O)N2 (stereo not drawn)	1.1
O=S(=O)(Cc1ccccc1)c1ccc(Cl)cc1	0.84
CC(C)(C)NC(=O)N/N=C(\N)c1ccc(C(F)(F)F)cn1	-2.1
FC(F)(F)C1=CC(c2ccccc2)=NCCN1	3.1*
Oc1ccccc1C1=NN2C(C1)c1cc(Cl)ccc1OC2c1ccsc1 (stereo not drawn)	12*
O=C1c2ccccc2C(=O)N1c1cscc1S(=O)(=O)c1ccc(Cl)cc1	-1.6
CCOC(=O)c1ccc(OC(=O)c2ccc(Cl)cc2[N+](=O)[O-])c(Cl)c1	-0.16
FC(F)(F)c1cccc(N=Cc2c(-c3ccccc3)nc3n2CCS3)c1	2.7
C=CCN1C(=O)C2(/C(=C(/O)c3ccccc3)C(=O)C(=O)N2CCOC)c2ccccc21 (stereo not drawn)	1.7
